According to the supplement of paper PMC4466140:

What was measured:
Assay in all cases: SPOT peptide array binding signal intensity (averaged, normalized) (arbitrary units (background-subtracted, floor 0; scale differs between SH3 domains)); higher = stronger binding of the SH3 domain to the peptide
AgAbp1 = molecular target: AgAbp1
Procedure, shortened: (§1)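 To measure binding, SH3 domains from four yeast species were fused to GST, expressed in E. coli BL21(DE3) and purified on glutathione Sepharose. Each domain was incubated at 10 μg/ml overnight at 4°C on cellulose membranes with synthetic 15-mer peptides whose cysteines were replaced by serines. Anti-GST antibody, an HRP anti-mouse secondary and luminol were used for detection, and images were quantified with Genespotter. Reported binding signal is normalized, background-subtracted spot intensity averaged over replicates, in arbitrary units that differ between domains.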

AgBbc1 = molecular target: AgBbc1
Procedure, shortened: as §1

AgBem1-D1 = molecular target: AgBem1-D1
Procedure, shortened: as §1

AgBzz1-D1 = molecular target: AgBzz1-D1
Procedure, shortened: as §1

AgBzz1-D2 = molecular target: AgBzz1-D2
Procedure, shortened: as §1

AgCyk3 = molecular target: AgCyk3
Procedure, shortened: as §1

AgFus1 = molecular target: AgFus1
Procedure, shortened: as §1

AgHof1 = molecular target: AgHof1
Procedure, shortened: as §1

AgHse1 = molecular target: AgHse1
Procedure, shortened: as §1

AgLsb1 = molecular target: AgLsb1
Procedure, shortened: as §1

AgLsb4 = molecular target: AgLsb4
Procedure, shortened: as §1

AgMyo5 = molecular target: AgMyo5
Procedure, shortened: as §1

AgNbp2 = molecular target: AgNbp2
Procedure, shortened: as §1

AgRvs167 = molecular target: AgRvs167
Procedure, shortened: as §1

AgSho1 = molecular target: AgSho1
Procedure, shortened: as §1

AgSla1-D1-D2 = molecular target: AgSla1-D1-D2
Procedure, shortened: as §1

AgSla1-D3 = molecular target: AgSla1-D3
Procedure, shortened: as §1

CaAbp1-D1 = molecular target: CaAbp1-D1
Procedure, shortened: as §1

CaAbp1-D2 = molecular target: CaAbp1-D2
Procedure, shortened: as §1

CaBbc1 = molecular target: CaBbc1
Procedure, shortened: as §1

CaBem1-D1 = molecular target: CaBem1-D1
Procedure, shortened: as §1

CaBzz1-D1 = molecular target: CaBzz1-D1
Procedure, shortened: as §1

CaBzz1-D2 = molecular target: CaBzz1-D2
Procedure, shortened: as §1

CaCyk3 = molecular target: CaCyk3
Procedure, shortened: as §1

CaFus1 = molecular target: CaFus1
Procedure, shortened: as §1

CaHof1 = molecular target: CaHof1
Procedure, shortened: as §1

CaHse1 = molecular target: CaHse1
Procedure, shortened: as §1

CaLsb1 = molecular target: CaLsb1
Procedure, shortened: as §1

CaLsb4 = molecular target: CaLsb4
Procedure, shortened: as §1

CaMyo5 = molecular target: CaMyo5
Procedure, shortened: as §1

CaNbp2 = molecular target: CaNbp2
Procedure, shortened: as §1

CaRvs167 = molecular target: CaRvs167
Procedure, shortened: as §1

CaRvs167-3 = molecular target: CaRvs167-3
Procedure, shortened: as §1

CaSho1 = molecular target: CaSho1
Procedure, shortened: as §1

CaSla1-D1-D2 = molecular target: CaSla1-D1-D2
Procedure, shortened: as §1

CaSla1-D3 = molecular target: CaSla1-D3
Procedure, shortened: as §1

ScAbp1 = molecular target: ScAbp1
Procedure, shortened: as §1

ScBbc1 = molecular target: ScBbc1
Procedure, shortened: as §1

ScBem1-D1 = molecular target: ScBem1-D1
Procedure, shortened: as §1

ScBzz1-D1 = molecular target: ScBzz1-D1
Procedure, shortened: as §1

ScBzz1-D2 = molecular target: ScBzz1-D2
Procedure, shortened: as §1

ScCyk3 = molecular target: ScCyk3
Procedure, shortened: as §1

ScFus1 = molecular target: ScFus1
Procedure, shortened: as §1

ScHof1 = molecular target: ScHof1
Procedure, shortened: as §1

ScHse1 = molecular target: ScHse1
Procedure, shortened: as §1

ScLsb1 = molecular target: ScLsb1
Procedure, shortened: as §1

ScLsb2 = molecular target: ScLsb2
Procedure, shortened: as §1

ScLsb3 = molecular target: ScLsb3
Procedure, shortened: as §1

ScLsb4 = molecular target: ScLsb4
Procedure, shortened: as §1

ScMyo3 = molecular target: ScMyo3
Procedure, shortened: as §1

ScMyo5 = molecular target: ScMyo5
Procedure, shortened: as §1

ScNbp2 = molecular target: ScNbp2
Procedure, shortened: as §1

ScPex13 = molecular target: ScPex13
Procedure, shortened: as §1

ScRvs167 = molecular target: ScRvs167
Procedure, shortened: as §1

ScSho1 = molecular target: ScSho1
Procedure, shortened: as §1

ScSla1-D1-D2 = molecular target: ScSla1-D1-D2
Procedure, shortened: as §1

ScSla1-D3 = molecular target: ScSla1-D3
Procedure, shortened: as §1

SpAbp1-D1 = molecular target: SpAbp1-D1
Procedure, shortened: as §1

SpBbc1 = molecular target: SpBbc1
Procedure, shortened: as §1

SpBzz1-D1 = molecular target: SpBzz1-D1
Procedure, shortened: as §1

SpBzz1-D2 = molecular target: SpBzz1-D2
Procedure, shortened: as §1

SpCyk3 = molecular target: SpCyk3
Procedure, shortened: as §1

SpHof1 = molecular target: SpHof1
Procedure, shortened: as §1

SpHof1-2 = molecular target: SpHof1-2
Procedure, shortened: as §1

SpHof1-3 = molecular target: SpHof1-3
Procedure, shortened: as §1

SpHse1 = molecular target: SpHse1
Procedure, shortened: as §1

SpLsb1 = molecular target: SpLsb1
Procedure, shortened: as §1

SpLsb4 = molecular target: SpLsb4
Procedure, shortened: as §1

SpMyo1 = molecular target: SpMyo1
Procedure, shortened: as §1

SpNbp2 = molecular target: SpNbp2
Procedure, shortened: as §1

SpPex13 = molecular target: SpPex13
Procedure, shortened: as §1

SpRvs167 = molecular target: SpRvs167
Procedure, shortened: as §1

SpSla1-D1-D2 = molecular target: SpSla1-D1-D2
Procedure, shortened: as §1

SpSla1-D3 = molecular target: SpSla1-D3
Procedure, shortened: as §1

WRPRIVPILPYITRL
SPOT peptide array binding signal intensity (AgAbp1): 6 | SPOT peptide array binding signal intensity (AgBbc1): 13.5 | SPOT peptide array binding signal intensity (AgBem1-D1): 108 | SPOT peptide array binding signal intensity (AgBzz1-D1): 11 | SPOT peptide array binding signal intensity (AgBzz1-D2): 7.5 | SPOT peptide array binding signal intensity (AgCyk3): 9 | SPOT peptide array binding signal intensity (AgFus1): 90 | SPOT peptide array binding signal intensity (AgHof1): 132 | SPOT peptide array binding signal intensity (AgHse1): 434 | SPOT peptide array binding signal intensity (AgLsb1): 11 | SPOT peptide array binding signal intensity (AgLsb4): 22 | SPOT peptide array binding signal intensity (AgMyo5): 2.5 | SPOT peptide array binding signal intensity (AgNbp2): 140 | SPOT peptide array binding signal intensity (AgRvs167): 2 | SPOT peptide array binding signal intensity (AgSho1): 17 | SPOT peptide array binding signal intensity (AgSla1-D1-D2): 6.5 | SPOT peptide array binding signal intensity (AgSla1-D3): 4 | SPOT peptide array binding signal intensity (CaAbp1-D1): 109 | SPOT peptide array binding signal intensity (CaAbp1-D2): 92.5 | SPOT peptide array binding signal intensity (CaBbc1): 58.8 | SPOT peptide array binding signal intensity (CaBem1-D1): 22 | SPOT peptide array binding signal intensity (CaBzz1-D1): 49.5 | SPOT peptide array binding signal intensity (CaBzz1-D2): 24.2 | SPOT peptide array binding signal intensity (CaCyk3): 29.5 | SPOT peptide array binding signal intensity (CaFus1): 460 | SPOT peptide array binding signal intensity (CaHof1): 2 | SPOT peptide array binding signal intensity (CaHse1): 32 | SPOT peptide array binding signal intensity (CaLsb1): 3.5 | SPOT peptide array binding signal intensity (CaLsb4): 56 | SPOT peptide array binding signal intensity (CaMyo5): 1.5

EQEEIAPSLPSRNSI
SPOT peptide array binding signal intensity (AgAbp1): 6 | SPOT peptide array binding signal intensity (AgBbc1): ≤ 0 | SPOT peptide array binding signal intensity (AgBem1-D1): ≤ 0 | SPOT peptide array binding signal intensity (AgBzz1-D1): 10.5 | SPOT peptide array binding signal intensity (AgBzz1-D2): 1 | SPOT peptide array binding signal intensity (AgCyk3): ≤ 0 | SPOT peptide array binding signal intensity (AgFus1): ≤ 0 | SPOT peptide array binding signal intensity (AgHof1): 4.25 | SPOT peptide array binding signal intensity (AgHse1): ≤ 0 | SPOT peptide array binding signal intensity (AgLsb1): 17.5 | SPOT peptide array binding signal intensity (AgLsb4): 1050 | SPOT peptide array binding signal intensity (AgMyo5): ≤ 0 | SPOT peptide array binding signal intensity (AgNbp2): 10 | SPOT peptide array binding signal intensity (AgRvs167): 3 | SPOT peptide array binding signal intensity (AgSho1): ≤ 0 | SPOT peptide array binding signal intensity (AgSla1-D1-D2): ≤ 0 | SPOT peptide array binding signal intensity (AgSla1-D3): ≤ 0 | SPOT peptide array binding signal intensity (CaAbp1-D1): ≤ 0 | SPOT peptide array binding signal intensity (CaAbp1-D2): 7.5 | SPOT peptide array binding signal intensity (CaBbc1): 5.5 | SPOT peptide array binding signal intensity (CaBem1-D1): 2 | SPOT peptide array binding signal intensity (CaBzz1-D1): ≤ 0 | SPOT peptide array binding signal intensity (CaBzz1-D2): ≤ 0 | SPOT peptide array binding signal intensity (CaCyk3): 1 | SPOT peptide array binding signal intensity (CaFus1): 22 | SPOT peptide array binding signal intensity (CaHof1): 1 | SPOT peptide array binding signal intensity (CaHse1): 4 | SPOT peptide array binding signal intensity (CaLsb1): 0.5 | SPOT peptide array binding signal intensity (CaLsb4): 5990 | SPOT peptide array binding signal intensity (CaMyo5): ≤ 0 | SPOT peptide array binding signal intensity (CaNbp2): ≤ 0 | SPOT peptide array binding signal intensity (CaRvs167): 43.8 | SPOT peptide array binding signal intensity (CaRvs167-3): 1 | SPOT peptide array binding signal intensity (CaSho1): ≤ 0 | SPOT peptide array binding signal intensity (CaSla1-D1-D2): ≤ 0 | SPOT peptide array binding signal intensity (CaSla1-D3): ≤ 0 | SPOT peptide array binding signal intensity (ScAbp1): 14.5 | SPOT peptide array binding signal intensity (ScBbc1): ≤ 0 | SPOT peptide array binding signal intensity (ScBem1-D1): ≤ 0 | SPOT peptide array binding signal intensity (ScBzz1-D1): 7 | SPOT peptide array binding signal intensity (ScBzz1-D2): 1 | SPOT peptide array binding signal intensity (ScCyk3): 1 | SPOT peptide array binding signal intensity (ScFus1): 1 | SPOT peptide array binding signal intensity (ScHof1): 1.5 | SPOT peptide array binding signal intensity (ScHse1): 7 | SPOT peptide array binding signal intensity (ScLsb1): 127 | SPOT peptide array binding signal intensity (ScLsb2): 8 | SPOT peptide array binding signal intensity (ScLsb3): 4150 | SPOT peptide array binding signal intensity (ScLsb4): 2440 | SPOT peptide array binding signal intensity (ScMyo3): ≤ 0 | SPOT peptide array binding signal intensity (ScMyo5): ≤ 0 | SPOT peptide array binding signal intensity (ScNbp2): 2.5 | SPOT peptide array binding signal intensity (ScPex13): 646 | SPOT peptide array binding signal intensity (ScRvs167): 244 | SPOT peptide array binding signal intensity (ScSho1): ≤ 0 | SPOT peptide array binding signal intensity (ScSla1-D1-D2): 1 | SPOT peptide array binding signal intensity (ScSla1-D3): 1 | SPOT peptide array binding signal intensity (SpAbp1-D1): 1 | SPOT peptide array binding signal intensity (SpBbc1): 2 | SPOT peptide array binding signal intensity (SpBzz1-D1): ≤ 0 | SPOT peptide array binding signal intensity (SpBzz1-D2): 1 | SPOT peptide array binding signal intensity (SpCyk3): ≤ 0 | SPOT peptide array binding signal intensity (SpHof1): 1 | SPOT peptide array binding signal intensity (SpHof1-2): ≤ 0 | SPOT peptide array binding signal intensity (SpHof1-3): 0.75 | SPOT peptide array binding signal intensity (SpHse1): ≤ 0 | SPOT peptide array binding signal intensity (SpLsb1): 13 | SPOT peptide array binding signal intensity (SpLsb4): 4140 | SPOT peptide array binding signal intensity (SpMyo1): ≤ 0 | SPOT peptide array binding signal intensity (SpNbp2): 5.5 | SPOT peptide array binding signal intensity (SpPex13): ≤ 0 | SPOT peptide array binding signal intensity (SpRvs167): 450 | SPOT peptide array binding signal intensity (SpSla1-D1-D2): 2 | SPOT peptide array binding signal intensity (SpSla1-D3): 1

FVLRYYILIPHEQWD
SPOT peptide array binding signal intensity (SpBzz1-D2): 3.25 | SPOT peptide array binding signal intensity (SpCyk3): 27.5 | SPOT peptide array binding signal intensity (SpHof1): 79.5 | SPOT peptide array binding signal intensity (SpHof1-2): 32.5 | SPOT peptide array binding signal intensity (SpHof1-3): 554 | SPOT peptide array binding signal intensity (SpHse1): 954 | SPOT peptide array binding signal intensity (SpLsb1): 2.5 | SPOT peptide array binding signal intensity (SpLsb4): 11.5 | SPOT peptide array binding signal intensity (SpMyo1): 13.2 | SPOT peptide array binding signal intensity (SpNbp2): 574 | SPOT peptide array binding signal intensity (SpPex13): 47.5 | SPOT peptide array binding signal intensity (SpRvs167): 10.7 | SPOT peptide array binding signal intensity (SpSla1-D1-D2): 1 | SPOT peptide array binding signal intensity (SpSla1-D3): 9.5
